The values that follow come from article PMC4552634, “A New Set of Chemical Starting Points with Plasmodium falciparum Transmission-Blocking Potential for Antimalarial Drug Discovery” (PLoS ONE, 2015).

Like-named read-outs stand apart in the source and are kept apart here. Hit rate of the full screen: of about 13,000 compounds, about 3,200 (25%) showed an effect of 50% or more. The list shows a part of the results.

In the assay the test system is P. falciparum stage V gametocytes. Also noted: BacTiter-Glo ATP luminescence viability of purified stage V gametocytes in 384-well plates, per cent inhibition versus DMSO. The note with it: 48 h, 5 µM, inhibitor.

Take `CC(C)c1ccc(NC(=O)Nc2ccc(CCNCCCc3ccccc3)cc2)cc1` [TCMDC-140707]: the “% Inhibition” value was 4.807%.

As for `CC[C@H](C)CNC(=O)c1cncc(-c2ccc(CNC3Cc4ccccc4C3)cc2)c1` [TCMDC-134240], the “% Inhibition” value is -0.9583%. In the case of `O=C(NCCN1CCCCC1)c1ccc(CNC(=O)c2ccc(O)c(-c3cccc(C(F)(F)F)c3)c2)cc1` [TCMDC-140817], the “% Inhibition” value worked out at 7.187%. For the compound `CCCCCCCN(Cc1ccc(OC(C)(C)C(=O)OCC)cc1)C(=O)Cc1ccc(F)cc1F` [TCMDC-131920], the “% Inhibition” value is 13.51%. Consider `COc1ccc(-c2cccc(NC(=O)c3cccc(F)c3)c2)cc1CN1CCCN(C)CC1` [TCMDC-132619], for which the “% Inhibition” value was found to be 89.96%. On to `CC[C@H]1CN2CC[C@@H]1C[C@H]2[C@H](O)c1cc(-c2cc(Cl)cc(Cl)c2)nc2ccc(OC)cc12` [TCMDC-141351], for which the “% Inhibition” value is recorded as 45.7%. As for `Cc1ccccc1CNc1noc(-c2c(-c3ccccc3)noc2C)n1` [TCMDC-134201], the “% Inhibition” value is recorded as -15.74%. In the case of `O=C(/C=C/c1ccc(Cl)c(Cl)c1)NCCCCCN1CCC(C(=O)Nc2ccc(Cl)cc2)CC1` [TCMDC-136116], the “% Inhibition” value is on record as -21.25%. Take `Cc1cccc(-n2nc(C)c3c2NC(=O)CC3C(=O)c2ccc(Cl)s2)c1` (stereo not drawn) [TCMDC-124735]: the “% Inhibition” value is 9.48%. As for `CC(C)COc1ccc(C(O)C(CN2CCCCC2)c2ccccc2)cc1` (stereo not drawn) [TCMDC-124253], the “% Inhibition” value was found to be 31.95%. Regarding `COc1ccc(CNCc2ccc(-c3ccc(-c4nc5cc(C(F)(F)F)ccc5[nH]4)s3)cc2)cc1.O=C(O)C(F)(F)F` [TCMDC-132719], the “% Inhibition” value is -32.49%.

Turning to `O=C(Nc1cccc(-c2ccc(-c3nc4cc(C(F)(F)F)ccc4[nH]3)s2)c1)c1c[nH]cn1` [TCMDC-136934], the “% Inhibition” value came to 63.59%. Still for that read-out and setting: the result for `CCCCN1CCN(CCCNc2c3ccccc3nc3ccccc23)CC1` [TCMDC-137572] reads 99.41%; that for `COc1ccc(NC(=O)c2ccc(NC(=O)c3ccc(Cl)cc3)cc2)cc1N1CCN(C)CC1` [TCMDC-138188], 5.64%; that for `N=C(N=C(NCCCCCCNC(=NC(=N)Nc1ccc(Cl)cc1)N1CCCCC1)N1CCCCC1)Nc1ccc(Cl)cc1` [TCMDC-131811], 119.8%. Same read-out and setting: the result for `Cc1ccc(CNC(=O)[C@H](CCCN)Nc2nc(Nc3ccccc3)ncc2C)cc1` [TCMDC-134947] reads 27.45%; that for `O=C(Nc1cccc(CN2CCCN(Cc3ncc[nH]3)CC2)c1)c1ccc(-c2ccccc2)cc1` [TCMDC-141849], 12.11%. As to `COc1ccc(C=CC(=O)N2CCC(CN3CCC(c4c[nH]c5ccccc45)CC3)CC2)cc1OC` [TCMDC-139944], the “% Inhibition” value worked out at -13.45%.

In the case of `COc1ccc(C(F)(F)F)cc1N1CCN(CCCCNC(=O)c2ccc(NC(=O)c3ccc(Cl)cc3)cc2)CC1` [TCMDC-138258], the “% Inhibition” value is recorded as -21.85%. On the same count and under the same terms, the value for `O=C(COC(=O)c1cccc(S(=O)(=O)N2CCc3ccccc32)c1)NNC(=O)c1cccs1` [TCMDC-124334] was 26.4%. Take `Cc1ccc2c(OCCN3CCC(Cc4cc5c(cc4F)OCC(=O)N5)CC3)cc(F)cc2n1` [TCMDC-141447]: the “% Inhibition” value was determined as -8.259%.

In the case of `Cc1nc2ccc(-c3nc4ccc(N)cc4[nH]3)cc2[nH]1` [TCMDC-123723], the “% Inhibition” value is recorded as -56.67%.

Take `COc1ccc2nccc(N3CCC(CCNCc4cc5c(cn4)OCCO5)CC3)c2n1` [TCMDC-133538]: the “% Inhibition” value is given as 80.45%. On to `CCNC(=O)Nc1ccc(-c2cccc(-c3nc4c(C)cccc4[nH]3)c2)cc1` [TCMDC-133171], for which the “% Inhibition” value stood at -9.855%.

Take `Cc1nnc2sc(-c3cccc(NC(=O)c4ccc(N5CCCCC5)c([N+](=O)[O-])c4)c3)nn12` [TCMDC-125211]: the “% Inhibition” value is on record as 2.608%.

Consider `CN1CCC(N2CCN(c3ccc4c(=O)nc(CCc5cccc(F)c5F)n(CC(=O)N(C)Cc5ccc(-c6ccc(C(F)(F)F)cc6)cc5)c4n3)CC2)CC1` [TCMDC-136512], for which the “% Inhibition” value is on record as 105.9%. The same measure, in the same setting: the value for `O=C(Nc1cc(F)cc(F)c1)N1CCOC(CCN2CCC(c3ccccc3)CC2)(c2ccc(Cl)c(Cl)c2)C1` (stereo not drawn) [TCMDC-135333] was 17.76%; that for `CCN(CC)CCN(Cc1ccc(-c2ccc(C(F)(F)F)cc2)cc1)C(=O)Cn1c(CCc2c(F)cc(F)cc2F)nc(=O)c2ccccc21` [TCMDC-140967] was 61.03%; that for `NC(N)=Nc1nc(-c2ccc(N=C(N)N3CCC[C@H]3CN3CCCC3)cc2)cs1` [TCMDC-139612] was 25.87%.

As to `COc1ccc2c(=O)c(-c3ccc(OC(F)(F)F)cc3)c(C)[nH]c2c1` [TCMDC-138811], the “% Inhibition” value came out at 45.07%. In the case of `CCCNCc1ccc(-c2ccc(CN(C(=O)c3nn(-c4ccccc4)nc3C)C(C)CN(C)C)cc2)nc1` (stereo not drawn) [TCMDC-141551], the “% Inhibition” value is on record as 64.23%. Same read-out and setting: the value for `CCCNCc1ccc(-c2ccc(CN(CCOC)C(=O)c3cscn3)cc2)nc1` [TCMDC-141525] was 101.5%; that for `COc1ccc2nccc([C@@H](O)CN3CCC(NCCOc4ccc(F)cc4[N+](=O)[O-])CC3)c2c1` [TCMDC-140659] was -1.987%; that for `O=C(Nc1ccc(C(F)(F)F)cc1)NC1CCN(c2ccnc3cc(Cl)ccc23)CC1` [TCMDC-133568] was -13.61%.

As for `O=C(Nc1ccc(Cl)cc1C(=O)Nc1cccc(F)c1)c1ccc([N+](=O)[O-])cc1` [TCMDC-123788], the “% Inhibition” value worked out at -68.85%.

Consider `Cc1cc(Oc2cc(NC(=O)c3sc4ncn(Cc5ccccc5F)c(=O)c4c3C)cc([N+](=O)[O-])c2)ccc1Cl` [TCMDC-125704], for which the “% Inhibition” value was 16.56%. On to `O=C(NC(CCCN1CCC(c2ccccc2)CC1)c1ccc(Cl)c(Cl)c1)c1cc(C(F)(F)F)cc(C(F)(F)F)c1` (stereo not drawn) [TCMDC-141900], for which the “% Inhibition” value was 23.85%.

With `CCOc1ccccc1C(=O)N1CCc2cc3nccc(N4CCN5CCC[C@H]5C4)c3cc21` [TCMDC-140042], the “% Inhibition” value was 21.16%. On to `Cc1cccc2nc(-c3cccc(-c4ccc(C(=O)NCc5nccn5C)cc4)c3)[nH]c12` [TCMDC-132356], for which the “% Inhibition” value is recorded as 7.308%. For `CC(C)(C)Nc1cc(C(=O)N[C@@H](Cc2ccccc2)[C@H](O)CNC2CCOCC2)cc(N2CCCCS2(=O)=O)c1` [TCMDC-135686], the “% Inhibition” value is reported as 8.531%. Consider `Cc1cnc(CNCc2ccc(S(=O)(=O)Nc3ccc(Oc4cccc(Cl)c4)cc3)cc2)cn1` [TCMDC-136202], for which the “% Inhibition” value is -12.09%. Regarding `COc1ccc(CN2CCCN(Cc3cccc(NC(=O)c4cc5ccccc5s4)c3)CC2)cc1` [TCMDC-141867], the “% Inhibition” value is recorded as -63.54%. The same measure, in the same setting: the result for `COc1ccc(NC(=O)c2ccc(-c3nc(-c4ccccc4)cs3)cc2)cc1N1CCN(C)CC1` [TCMDC-138980] reads -14.93%. Same read-out and setting: the result for `COc1ccc(CNC2CCN(C)CC2)cc1-c1ccc(S(=O)(=O)NCc2cccnc2)s1` [TCMDC-132261] reads 20.62%; that for `O=C(Nc1ccc(F)cc1)NC1CCN(CCCCCNC(=O)C2CC2c2ccc(Cl)c(Cl)c2)CC1` (stereo not drawn) [TCMDC-136249], 82.82%; that for `CC[C@H]1CN2CC[C@H]1C[C@H]2[C@H](O)c1cc(-c2ccc3ccccc3c2)nc2ccc(OC)cc12` [TCMDC-141213], 91.14%.

With `O=C(Nc1cccc(-c2cccc(CN3CCCC3)c2)c1)c1ccc(Cl)cc1` [TCMDC-132654], the “% Inhibition” value was 19.28%. Same read-out and setting: the result for `COCc1ccc(CN2CCC(C(=O)Nc3ccc(-c4nc5ccccc5[nH]4)cc3)CC2)o1` [TCMDC-124678] reads -40.1%. Regarding `c1ccc(Oc2ccc(Nc3ccnc4ccc(-c5ccccn5)cc34)cc2)cc1` [TCMDC-138118], the “% Inhibition” value is on record as -22.81%.

For `Cc1ccc2nc(C)cc(N/N=C/c3ccc([N+](=O)[O-])cc3)c2c1` [TCMDC-142070], the “% Inhibition” value came to 109.1%.

`CC[C@H](C)CNC(=O)c1ccnc(-c2ccc(CN3CCC(N4CCCC4)CC3)cc2)c1` [TCMDC-134250]: the “% Inhibition” value stood at 36.18%. Still for that read-out and setting: the result for `CCOC(=O)C(NC(=O)Cc1ccccc1)C(C)C` (stereo not drawn) [TCMDC-131334] reads -5.463%; that for `CC(Oc1ccc(NC(=O)c2cccs2)cc1)C(=O)c1ccc(Cl)cc1` (stereo not drawn) [TCMDC-125438], 17.92%; that for `COc1ccc2ncc(Cl)c([C@H](O)CN3CCC(NCc4cc5c(cn4)OCCO5)CC3)c2c1` [TCMDC-135469], 53.55%. Take `CCOc1ccc2nc(C)cc(NN=Cc3ccc(Cl)cc3)c2c1` [TCMDC-142091]: the “% Inhibition” value stood at 100.1%. Same read-out and setting: the result for `Oc1ccccc1CCNCC1CCc2ccccc2C1` (stereo not drawn) [TCMDC-138024] reads -11.67%; that for `COc1ccc(OC)c(NC(=O)CSc2nc(-c3ccccc3Cl)ns2)c1` [TCMDC-124547], 60.03%; that for `NCCC(=O)Nc1ccc(-c2cnc3[nH]cc(-c4ccc(C(=O)O)cc4)c3c2)cn1` [TCMDC-136494], 31.68%. With `Cc1cccc(CC(N)=NCCCCCCN=C(N)Cc2cccc(C)c2)c1` [TCMDC-138135], the “% Inhibition” value is reported as -14.49%. As for `O=C(CCc1ccc(Cl)cc1Cl)NC1CCC(CN2CCC(c3c[nH]c4ccccc34)CC2)CC1` (stereo not drawn) [TCMDC-140262], the “% Inhibition” value (% Inhibition) is -48.76%. On to `O=C(CCc1ccc(Cl)cc1Cl)NC1CCC(CN2CCC(c3c[nH]c4ccccc34)CC2)CC1` (stereo not drawn) [TCMDC-140296], for which the “% Inhibition” value (% Inhibition) is -15.31%. Turning to `Cc1cccc2[nH]c(-c3cccc(-c4ccc(NC(=O)Cc5ccccn5)cc4)c3)nc12` [TCMDC-132178], the “% Inhibition” value was determined as -17.95%. For `C=CCn1c(SCC(=O)Nc2cc(C)ccc2OC)nc2sc(C)cc2c1=O` [TCMDC-123737], the “% Inhibition” value is on record as -0.9433%.

With `CN1CCCC(CN2CCN(Cc3ccc(-c4ccc(-c5nc6ccccc6[nH]5)s4)cc3)CC2)C1` (stereo not drawn) [TCMDC-133889], the “% Inhibition” value is 85.26%. For `COc1ccc(CCn2c(=N)c(C(=O)NCc3cccnc3)cc3c(=O)n4cccc(C)c4nc32)cc1` [TCMDC-124470], the “% Inhibition” value came out at 92%. As to `O=C(Nc1ccc(Cl)cc1)c1cccc2[nH]c(C(F)(F)F)nc12` [TCMDC-141578], the “% Inhibition” value is reported as 11.96%.

On to `O=S(=O)(NCCN1CCCC1)c1cccc(-c2cccc(CNCCc3cccs3)c2)c1` [TCMDC-132378], for which the “% Inhibition” value is on record as 78.26%. Turning to `CC(=O)Nc1cccc(Nc2nccc(-c3c(-c4cccc(NC(=O)c5c(F)cccc5F)c4)nn4ncccc34)n2)c1` [TCMDC-135548], the “% Inhibition” value is given as -25.11%. The same measure, in the same setting: the result for `FC(F)(F)c1cccnc1N1CCC(Nc2nc3ccc(Cl)cc3[nH]2)CC1` [TCMDC-135644] reads -32.98%.

Usually % Inhibition stands for the drop in the measured response relative to a control, in per cent.
